Assay results reported in PubChem BioAssay (Tox21).
A number with no mark means an inactive call. Records with an inconclusive call do not appear. A call without a number means that no potency is given here. Calls of active or inactive are those of the source. Unless noted, calls come from the whole dose curve; as a rule, active = well fitted curve in the direction sought with a large enough effect in the repeat runs; inconclusive = weak or mixed curves; inactive = no such curve, though single readings can be large; an effect the other way counts as inactive or inconclusive.

Assays:
[1] = qHTS assay to identify small molecule agonists of the estrogen receptor alpha (ER-alpha) signaling pathway in the presence of an antagonist - cell viability counter screen (AID 1259386);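 note: cells exposed to compounds for 22 h at 37 °C before the viability read; nearly all actives have a fitted effect of over 30% in size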; note: potency is the fitted concentration of half-maximal effect
Procedure, shortened: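 Steps: 5-day stripped-FBS culture; seed and incubate 24hr; add ICI-182,780 (10.0nM final); pin 15-point compound titration; incubate 22hr at 37C; add CellTiter-Fluor at 21hr; read fluorescence.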

[2] = molecular target: Progesterone receptor (Homo sapiens) (UniProt P06401); assay: qHTS assay to identify small molecule agonists of the progesterone receptor (PR) signaling pathway (AID 1346784; calls by dose curve; note: nearly all actives have a fitted effect of over 30% in size)
Procedure, shortened: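 Agonist qHTS: compounds pinned onto 3,000 PR-UAS-bla HEK 293T cells per well in charcoal-stripped serum medium, 16hr at 37C, then beta-lactamase activity measured by LiveBLAzer FRET fluorescence after 2 hours at room temperature.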

[3] = qHTS assay to identify small molecule antagonists of the progesterone receptor (PR) signaling pathway - cell viability counter screen (AID 1346798); note: series mostly up to about 92 µM; nearly all actives have a fitted effect of over 50% in size
Procedure, shortened: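 Cytotoxicity read as CellTiter-Glo luminescence (30 min, room temperature) in the same wells as the beta-lactamase readout. HEK293T PR-UAS-bla cells in charcoal-stripped 2% FBS received compound and R5020, then 16 h at 37C, 5% CO2.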

[4] = qHTS assay to identify small molecule agonists of the progesterone receptor (PR) signaling pathway - cell viability counter screen (AID 1346799; calls by dose curve; note: nearly all actives have a fitted effect of over 45% in size)
Procedure, shortened: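 Cytotoxicity measured by CellTiter-Glo luminescence (30 min, RT) in the same wells as the PR beta-lactamase agonist read. Those HEK293T cells had 16 h compound treatment at 37 C in 2% charcoal-stripped FBS medium.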

[5] = qHTS assay to identify small molecule antagonists of the TGF-beta/Smad signaling pathway - cell viability counter screen (AID 1346824); note: nearly all actives have a fitted effect of over 50% in size
Procedure, shortened: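 Cytotoxicity counter-screen run in the same wells as the beta-lactamase Smad reporter read: CellTiter-Glo luminescence after 30 min at room temperature. HEK 293T SBE-bla cells had 5 hr compound exposure at 37 C with TGF-beta1 (0.25 ng/mL stock).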

[6] = qHTS assay to identify small molecule agonists of the TGF-beta/Smad signaling pathway - cell viability counter screen (AID 1346829); note: top concentration of the series differs between compounds; nearly all actives have a fitted effect of over 45% in size
Procedure, shortened: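 After overnight seating at 37 C and 5% CO2, reporter cells got compounds for 5 hr and FRET substrate for 2 hr; cell viability then came from CellTiter-Glo luminescence.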

[7] = qHTS assay to identify small molecule agonists of the TGF-beta/Smad signaling pathway (AID 1346859; active = well fitted activation curve with a large enough effect in the signal ratio in the repeat runs, not every such curve was filed as active; the % refers to the signal ratio; note: series mostly up to about 77 µM)
Procedure, shortened: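 Fluorescence (ex 405 nm; em 460 and 530 nm) was read 2 h after LiveBLAzer FRET substrate at RT. The preceding compound treatment of overnight-plated SBE-bla HEK293T cells lasted 5 h at 37 C.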

[8] = molecular target: Thyrotropin-releasing hormone receptor (Homo sapiens) (UniProt P34981); assay: qHTS assay to identify small molecule antagonists of the thyrotropin-releasing hormone receptor (TRHR) signaling pathway (AID 1346877; active = well fitted inhibition curve with a large enough effect in the repeat runs, not every such curve was filed as active; note: series mostly up to about 51 µM)
Procedure, shortened: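 Human TRHR in HEK293 cells; inhibition of the intracellular calcium rise triggered by 1 nM TRH was followed by fluorescence over 3 min. Compounds were run at 15 concentrations, three replicates each.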

[9] = molecular target: Thyrotropin-releasing hormone receptor (Homo sapiens) (UniProt P34981); assay: qHTS assay to identify small molecule agonists of the thyrotropin-releasing hormone receptor (TRHR) signaling pathway (AID 1346891; calls by dose curve; note: series mostly up to about 58 µM)
Procedure, shortened: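 Agonist-mode intracellular calcium readout: kinetic fluorescence over 3 min at 1 s intervals after compound addition to TRHR-HEK293 cells (18 h seeded, 2 h dye-loaded at 37 C). Fifteen concentrations, triplicates.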

[10] = Caspase-3/7 induction in HepG2 cells by small molecules, qHTS assay (AID 1346978); note: nearly all actives have a fitted effect of over 15% in size; note: potency is the fitted concentration of half-maximal effect
Procedure, shortened: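 Caspase-3/7 induction was measured by Caspase-Glo 3/7 luminescence (30 min, room temperature) after a 17 hr compound exposure of wild-type HepG2 cells seeded at 2,000 per well and pre-incubated 5 hr.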

[11] = Caspase-3/7 induction in HepG2 cells by small molecules, qHTS cell viability counter screen (AID 1346981); note: nearly all actives have a fitted effect of over 30% in size; note: potency is the fitted concentration of half-maximal effect
Procedure, shortened: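 The parent HepG2 line is plated at 2,000 cells per well and rested 5 hr before compound pinning from DMSO stocks. Following a 16-hr treatment at 37 C, a fluorogenic live-cell substrate (CellTiter-Fluor) reports viability after 1 hr.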

[12] = molecular target: Nuclear receptor subfamily 1 group I member 2 (Homo sapiens) (UniProt O75469); assay: Human pregnane X receptor (PXR) small molecule agonists, qHTS assay (AID 1346982); note: nearly all actives have a fitted effect of over 35% in size; note: potency is the fitted concentration of half-maximal effect
Procedure, shortened: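 After plating in 5% charcoal-stripped FBS and a 5 hr rest, PXR-Luc HepG2 cells received compounds in DMSO. Following 24 hr at 37 C, ONE-Glo was added and light output read.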

[13] = molecular target: Acetylcholinesterase (Homo sapiens) (UniProt P22303); assay: Acetylcholinesterase (AChE) small molecule antagonists: colormetric cell-based qHTS assay (AID 1347395; calls by dose curve; note: nearly all actives have a fitted effect of over 30% in size; note: potency is the fitted concentration of half-maximal effect)
Procedure, shortened: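 Colorimetric readout: DTNB quantifies thiocholine from acetylthiocholine hydrolysed by endogenous AChE of SH-SY5Y cells (2,000/well, plated overnight). Compound pretreatment 30 min, substrate incubation 90 min, both 37 C.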

[14] = molecular target: Progesterone receptor (Homo sapiens) (UniProt P06401); assay: qHTS assay to identify small molecule antagonists of the progesterone receptor (PR) signaling pathway (AID 1346795; active = well fitted inhibition curve with a large enough effect in the signal ratio in the repeat runs, not every such curve was filed as active; the % refers to the signal ratio; note: potency is the fitted concentration of half-maximal effect)
Procedure, shortened: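 Antagonist mode with agonist R5020 at 1 nM final and 16 hr incubation at 37C. Reporter was beta-lactamase driven by UAS in HEK293T (PR-UAS-bla), 2% charcoal-stripped serum; signal from LiveBLAzer FRET substrate, 2 hr at room temperature.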

[15] = Caspase-3/7 induction in CHO-K1 cells by small molecules, qHTS cell viability counter screen (AID 1346979); note: nearly all actives have a fitted effect of over 35% in size; note: potency is the fitted concentration of half-maximal effect
Procedure, shortened: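 Cytotoxicity counter screen: CellTiter-Fluor added to compound-treated wild-type CHO-K1 cells at 16 h (37C, 5% CO2), fluorescence measured 1 h later; same wells as caspase-3/7 measurement.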

[16] = Caspase-3/7 induction in CHO-K1 cells by small molecules, qHTS assay (AID 1346980); note: nearly all actives have a fitted effect of over 15% in size; note: potency is the fitted concentration of half-maximal effect
Procedure, shortened: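 Luminescent Caspase-Glo 3/7 read (30min, room temperature) quantified apoptosis induction. Cells were wild-type CHO-K1, treated with compound for 17hr at 37 C and 5% CO2.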

[17] = Human pregnane X receptor (PXR) small molecule agonists, qHTS cell viability counter screen (AID 1346977); note: nearly all actives have a fitted effect of over 50% in size; note: potency is the fitted concentration of half-maximal effect
Procedure, shortened: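 Same-well viability read: CellTiter-Fluor added after 23 hr compound exposure, fluorescence measured 1 hr later. Cells were PXR-Luc HepG2 seeded at 2,000/well in 5% charcoal-stripped FBS medium, rested 5 hr before dosing at 37 C.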

[18] = molecular target: Nuclear receptor subfamily 1 group I member 2 (Rattus norvegicus) (UniProt Q9R1A7); assay: Rat pregnane X receptor (rPXR) activation by small molecules, qHTS assay (AID 1346983); details: rPXR luciferase reporter cells, One-Glo luminescence, 24 h; max activation: active compounds read high; note: nearly all actives have a fitted effect of over 20% in size
Procedure, shortened: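 Luminescent readout (One-Glo luciferase, 30 min room temperature) followed 24 hr compound treatment at 37 C of rPXR cells plated 2,000 per well and preincubated 5hr; qHTS format with compounds delivered in DMSO.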

[19] = molecular target: Nuclear receptor subfamily 1 group I member 2 (Homo sapiens) (UniProt O75469); assay: CYP3A4 induction through human pregnane X receptor (PXR) by small molecules, qHTS assay (AID 1346984); note: nearly all actives have a fitted effect of over 40% in size
Procedure, shortened: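 Human PXR activation is tracked via CYP3A4 promoter-luciferase in DPX-2 (HepG2) cells. Compounds treat cells for 24hr at 37C, and luminescence is read after One-Glo.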

[20] = molecular target: Nuclear receptor subfamily 1 group I member 2 (Homo sapiens) (UniProt O75469); assay: Human pregnane X receptor (PXR) activation by small molecules, qHTS assay (AID 1346985); note: nearly all actives have a fitted effect of over 40% in size; note: potency is the fitted concentration of half-maximal effect
Procedure, shortened: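 DPX-2 cells (HepG2 co-transfected with a PXR response element and a CYP3A4-promoter luciferase construct) were seeded at 2,000 per well, rested 5 hr at 37C, then exposed to DMSO-dissolved compounds for 24 hr. Activation was read as luciferase luminescence.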

Chain of Progesterone receptor (Homo sapiens) (P06401 whole entry, looked up): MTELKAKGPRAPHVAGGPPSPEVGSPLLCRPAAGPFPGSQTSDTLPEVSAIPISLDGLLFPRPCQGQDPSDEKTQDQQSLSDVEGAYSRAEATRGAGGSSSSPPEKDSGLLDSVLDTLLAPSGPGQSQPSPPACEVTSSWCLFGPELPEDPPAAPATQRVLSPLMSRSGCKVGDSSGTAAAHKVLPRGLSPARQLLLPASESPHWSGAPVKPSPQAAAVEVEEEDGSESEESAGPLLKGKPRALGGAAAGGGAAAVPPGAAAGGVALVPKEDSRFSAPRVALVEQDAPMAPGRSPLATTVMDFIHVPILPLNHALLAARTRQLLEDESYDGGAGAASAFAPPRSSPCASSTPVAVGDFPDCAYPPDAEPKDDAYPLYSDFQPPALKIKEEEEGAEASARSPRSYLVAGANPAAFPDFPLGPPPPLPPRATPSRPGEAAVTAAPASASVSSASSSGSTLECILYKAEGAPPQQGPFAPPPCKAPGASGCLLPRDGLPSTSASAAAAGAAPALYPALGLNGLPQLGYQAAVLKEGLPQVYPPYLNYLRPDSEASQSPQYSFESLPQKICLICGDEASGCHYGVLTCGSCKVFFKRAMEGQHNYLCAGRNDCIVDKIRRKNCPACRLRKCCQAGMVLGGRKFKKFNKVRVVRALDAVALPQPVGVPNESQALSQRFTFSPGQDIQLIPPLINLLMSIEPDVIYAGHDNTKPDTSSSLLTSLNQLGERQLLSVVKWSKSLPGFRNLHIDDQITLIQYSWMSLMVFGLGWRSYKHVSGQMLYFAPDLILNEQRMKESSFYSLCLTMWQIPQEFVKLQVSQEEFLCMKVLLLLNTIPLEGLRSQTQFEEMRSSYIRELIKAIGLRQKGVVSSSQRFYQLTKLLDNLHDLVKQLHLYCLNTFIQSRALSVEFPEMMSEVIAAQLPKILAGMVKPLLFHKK
Chain of Acetylcholinesterase (Homo sapiens) (P22303 whole entry, looked up): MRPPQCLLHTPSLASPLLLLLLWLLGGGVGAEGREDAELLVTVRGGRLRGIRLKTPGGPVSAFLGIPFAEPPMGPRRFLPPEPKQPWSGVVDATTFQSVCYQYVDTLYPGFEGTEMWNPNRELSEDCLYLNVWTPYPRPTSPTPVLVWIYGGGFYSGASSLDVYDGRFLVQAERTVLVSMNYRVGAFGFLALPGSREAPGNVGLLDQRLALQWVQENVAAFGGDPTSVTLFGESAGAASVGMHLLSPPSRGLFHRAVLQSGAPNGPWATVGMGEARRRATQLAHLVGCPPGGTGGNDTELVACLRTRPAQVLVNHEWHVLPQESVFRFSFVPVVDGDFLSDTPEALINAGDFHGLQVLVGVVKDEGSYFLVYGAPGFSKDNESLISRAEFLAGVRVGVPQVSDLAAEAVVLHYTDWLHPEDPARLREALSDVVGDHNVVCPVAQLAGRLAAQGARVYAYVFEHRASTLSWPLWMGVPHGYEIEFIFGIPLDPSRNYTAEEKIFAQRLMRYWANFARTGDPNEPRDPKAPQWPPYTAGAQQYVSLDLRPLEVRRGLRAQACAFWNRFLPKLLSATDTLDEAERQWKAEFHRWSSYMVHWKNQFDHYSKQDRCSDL
Chain of Thyrotropin-releasing hormone receptor (Homo sapiens) (P34981 whole entry, looked up): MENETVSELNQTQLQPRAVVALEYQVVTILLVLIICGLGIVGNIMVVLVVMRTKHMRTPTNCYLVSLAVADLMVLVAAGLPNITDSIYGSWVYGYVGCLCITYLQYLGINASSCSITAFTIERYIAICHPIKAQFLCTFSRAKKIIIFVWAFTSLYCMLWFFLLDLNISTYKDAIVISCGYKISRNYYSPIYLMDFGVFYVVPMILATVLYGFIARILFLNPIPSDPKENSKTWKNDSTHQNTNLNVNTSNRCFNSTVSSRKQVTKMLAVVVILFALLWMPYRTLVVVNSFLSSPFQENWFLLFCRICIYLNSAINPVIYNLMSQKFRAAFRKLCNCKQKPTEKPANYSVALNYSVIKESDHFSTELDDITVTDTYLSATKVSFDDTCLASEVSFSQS
Chain of Nuclear receptor subfamily 1 group I member 2 (Homo sapiens) (O75469 whole entry, looked up): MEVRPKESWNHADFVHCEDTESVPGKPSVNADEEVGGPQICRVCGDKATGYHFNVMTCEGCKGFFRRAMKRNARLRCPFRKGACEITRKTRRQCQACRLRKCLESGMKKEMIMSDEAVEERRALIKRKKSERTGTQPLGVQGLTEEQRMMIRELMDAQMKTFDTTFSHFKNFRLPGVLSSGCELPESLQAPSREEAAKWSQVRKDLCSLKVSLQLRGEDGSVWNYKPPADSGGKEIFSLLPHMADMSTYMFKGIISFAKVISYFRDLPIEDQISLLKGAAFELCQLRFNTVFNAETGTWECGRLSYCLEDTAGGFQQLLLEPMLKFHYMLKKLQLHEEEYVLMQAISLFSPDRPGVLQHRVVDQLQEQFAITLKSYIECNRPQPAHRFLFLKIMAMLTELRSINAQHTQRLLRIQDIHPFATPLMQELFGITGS
Chain of Nuclear receptor subfamily 1 group I member 2 (Rattus norvegicus) (Q9R1A7 whole entry, looked up): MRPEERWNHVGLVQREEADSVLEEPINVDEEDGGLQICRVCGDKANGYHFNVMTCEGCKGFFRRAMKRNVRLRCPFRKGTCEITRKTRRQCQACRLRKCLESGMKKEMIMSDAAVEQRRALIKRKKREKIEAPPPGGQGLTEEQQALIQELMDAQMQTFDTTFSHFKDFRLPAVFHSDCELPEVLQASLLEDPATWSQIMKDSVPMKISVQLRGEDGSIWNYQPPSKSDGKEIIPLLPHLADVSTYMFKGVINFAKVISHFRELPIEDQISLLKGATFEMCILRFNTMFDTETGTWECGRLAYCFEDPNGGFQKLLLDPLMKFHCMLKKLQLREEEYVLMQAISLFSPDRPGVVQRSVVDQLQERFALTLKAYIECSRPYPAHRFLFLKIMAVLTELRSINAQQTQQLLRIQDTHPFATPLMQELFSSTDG

| Compound | Potency [1] | Potency [2] | Potency [3] | Potency [4] | Potency [5] | outcome [6] | outcome [7] | outcome [8] | outcome [9] | Potency [10] | Potency [11] | Potency [12] | Potency [13] | Potency [14] | Potency [15] | Potency [16] | Potency [17] | max activation [18] [%] | Potency [19] | Potency [20] |
| --- | --- | --- | --- | --- | --- | --- | --- | --- | --- | --- | --- | --- | --- | --- | --- | --- | --- | --- | --- | --- |
| CCOP(=S)(OCC)SCSP(=S)(OCC)OCC | inactive | inactive | inactive | inactive | inactive | inactive | inactive | inactive | inactive | inactive | inactive | 5.45 µM (active) | 39.9 µM (active) | – | – | – | – | – | – | – |
| CCCCOC(=O)c1ccccc1C(=O)O | inactive | inactive | – | – | inactive | inactive | inactive | – | – | inactive | inactive | inactive | inactive | inactive | inactive | inactive | – | – | – | – |
| COC(=O)C(C)Oc1ccc(Oc2ccc(Cl)cc2Cl)cc1 (stereo not drawn) | inactive | inactive | inactive | – | inactive | inactive | inactive | – | – | inactive | inactive | inactive | inactive | – | inactive | inactive | inactive | – | – | – |
| COc1cccc2c1cc([N+](=O)[O-])c1c(C(=O)O)cc3c(c12)OCO3 | 61.1 µM (active) | inactive | inactive | – | – | inactive | – | inactive | inactive | 9.69 µM (active) | 27.3 µM (active) | – | inactive | – | 21.7 µM (active) | 9.69 µM (active) | 12.2 µM (active) | – | – | – |
| CC1(C(=O)Nc2ccc(O)c(Cl)c2Cl)CCCCC1 | inactive | inactive | – | – | inactive | inactive | inactive | inactive | inactive | – | inactive | 19.3 µM (active) | inactive | 27.3 µM (active) | – | inactive | inactive | – | – | – |
| CC1CCCCC1NC(=O)Nc1ccccc1 (stereo not drawn) | inactive | inactive | inactive | inactive | inactive | inactive | inactive | inactive | inactive | inactive | inactive | 24.3 µM (active) | inactive | – | inactive | inactive | inactive | – | – | – |
| COC(=O)c1c(C(F)F)nc(C(F)(F)F)c(C2=NCCS2)c1CC(C)C | inactive | inactive | inactive | inactive | – | inactive | inactive | inactive | inactive | inactive | inactive | 0.77 µM (active) | inactive | – | inactive | inactive | inactive | – | – | – |
| COP(=S)(OC)Oc1c(Cl)cc(C)cc1Cl | inactive | inactive | – | – | – | inactive | inactive | inactive | inactive | inactive | inactive | 24.3 µM (active) | inactive | 27.3 µM (active) | inactive | inactive | inactive | – | – | – |
| CCN(Cc1ccc(Cl)nc1)/C(=C/[N+](=O)[O-])NC | inactive | inactive | inactive | inactive | inactive | inactive | inactive | inactive | inactive | inactive | inactive | inactive | – | – | inactive | inactive | inactive | -0.716 | inactive | inactive |
| Nc1n[nH]c(N)n1 | inactive | inactive | – | inactive | inactive | inactive | inactive | inactive | inactive | inactive | inactive | inactive | inactive | – | inactive | inactive | inactive | – | – | – |
| CCC/C(=N\OCC)C1=C(O)CC(CC(C)SCC)CC1=O (stereo not drawn) | inactive | inactive | inactive | inactive | inactive | inactive | inactive | inactive | inactive | inactive | inactive | 48.9 µM (active) | – | – | inactive | inactive | inactive | – | – | – |
| O=C1CN2CCOC2(c2ccccc2Cl)c2cc(Cl)ccc2N1 (stereo not drawn) | inactive | inactive | inactive | inactive | inactive | inactive | inactive | – | – | inactive | inactive | – | inactive | – | inactive | inactive | inactive | – | – | – |
| CN1C(=S)CN=C(c2ccccc2)c2cc(Cl)ccc21 | inactive | inactive | – | – | inactive | inactive | inactive | inactive | inactive | inactive | inactive | 26.6 µM (active) | – | 21.1 µM (active) | inactive | inactive | – | -0.756 | – | 14.1 µM (active) |
| c1cc[c]([Hg][c]2ccccc2)cc1 | inactive | inactive | inactive | – | – | inactive | inactive | inactive | inactive | inactive | inactive | 10.9 µM (active) | – | – | 68.6 µM (active) | inactive | 68.6 µM (active) | – | – | – |
| CNC(=O)N(C)c1nc2ccccc2s1 | inactive | inactive | inactive | inactive | inactive | inactive | inactive | inactive | inactive | inactive | inactive | 30.6 µM (active) | inactive | – | inactive | inactive | inactive | – | – | – |
| CCOP(=S)(OCC)Oc1ncn(-c2ccccc2)n1 | inactive | inactive | – | inactive | inactive | inactive | inactive | inactive | inactive | inactive | inactive | 27.3 µM (active) | 31.7 µM (active) | – | inactive | inactive | inactive | – | – | – |
